Laboratory results as given in PubChem BioAssay AID2606 (The Scripps Research Institute Molecular Screening Center, 2010).
In all, about 320,000 compounds went through this assay and about 160 (0.05%) were called active. Cut-off read from the data, not from the text of the source: active = inhibition above about 38%; inactive = the rest. The full list was thinned out, with actives kept by preference.

Target: Serine protease Rv3671c (Mycobacterium tuberculosis (strain ATCC 25618 / H37Rv)) (UniProt P9WHR9)
Test: Rv3671c serine protease inhibitors, primary screen, biochemical, fluorescence polarization, M. tuberculosis H37Rv (AID 2606);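 note: extracellular domain of Rv3671c used as enzyme; 0% = enzyme with DMSO and 100% = no enzyme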
Settings: at 5.96 µM; hits give high values

Serine protease Rv3671c (Mycobacterium tuberculosis (strain ATCC 25618 / H37Rv)), sequence (P9WHR9 whole entry, looked up, the tested form may be a part): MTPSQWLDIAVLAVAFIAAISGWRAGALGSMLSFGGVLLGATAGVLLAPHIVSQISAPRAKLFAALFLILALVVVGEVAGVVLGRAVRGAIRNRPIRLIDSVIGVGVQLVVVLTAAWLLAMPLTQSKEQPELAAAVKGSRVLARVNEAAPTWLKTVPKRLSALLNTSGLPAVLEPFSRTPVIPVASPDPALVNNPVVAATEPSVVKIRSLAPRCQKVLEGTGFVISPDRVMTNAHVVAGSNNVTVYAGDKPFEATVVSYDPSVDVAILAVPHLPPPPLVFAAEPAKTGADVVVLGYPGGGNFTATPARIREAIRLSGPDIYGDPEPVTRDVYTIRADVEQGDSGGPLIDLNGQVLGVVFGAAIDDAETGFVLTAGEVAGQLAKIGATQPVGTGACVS

| Structure (SMILES) | inhibition |
| --- | --- |
| Cc1ccc(S(=O)(=O)N[C@@H](Cc2ccccc2)C(=O)N2CCC(C(=O)N[C@H](C(=O)O)C(C)O)CC2)cc1 (stereo partly drawn) | -3.25% (inactive) |
| CC(C)CC(COCc1ccc(Cl)cc1)N1CCN(C(=O)c2ccc(C(F)(F)F)cc2)CCC1=O (stereo not drawn) | -15.8% (inactive) |
| CCCC(C)c1nnc(NC(=O)C2CC(=O)N(c3ccc(OCC)cc3)C2)s1 (stereo not drawn) | 9.03% (inactive) |
| O=C(CNS(=O)(=O)c1ccc2ccccc2c1)Nc1ccc(F)c(F)c1F | 2.38% (inactive) |
| Cc1ccccc1CCN(CC(=O)NC1CCCCC1)C(=O)c1csnn1 | -0.33% (inactive) |
| COc1cc([N+](=O)[O-])cc([N+](=O)[O-])c1NC(=O)N1CCOCC1 | 0.53% (inactive) |
| CCOc1ccc(/C=C(/NC(=O)c2ccccc2)C(=O)NCCC(=O)O)cc1 | -7.39% (inactive) |
| CC(C)n1c(O)c(N=Nc2ccccn2)c2ccccc21 | 3.27% (inactive) |
| COc1ccc(NC(=O)c2cc([N+](=O)[O-])ccc2NC(=O)CNC2CCCCC2C)c(OC)c1 (stereo not drawn) | -11.9% (inactive) |
| COc1ccc(Br)cc1CN1CCN(C(=O)c2cccc(OC)c2OC)CC1 | -2.08% (inactive) |
| Cc1ccc(N2CCN(c3ccc([N+](=O)[O-])cn3)CC2)c(C)c1 | -8.33% (inactive) |
| CCc1cccc2c(C=C(C#N)C#N)cn(CC(=O)N3CCCCC3)c12 | -5.84% (inactive) |
| COc1cccc(CNc2ncc(-c3ccccc3)n2C)c1 | -4.35% (inactive) |
| CCCCn1c(=S)[nH]c2cc(S(=O)(=O)N3CCCCC3)ccc21 | -12.1% (inactive) |
| CS(=O)(=O)c1ccc(Cl)c(NC(=O)COC(=O)c2ncc(Cl)c(Cl)c2Cl)c1 | 0.74% (inactive) |
| COc1ccc(NC(=O)C(C)SCc2ccccc2)cc1 (stereo not drawn) | 0.17% (inactive) |
| COC(=O)C1=C(C)N(C(C)c2ccccc2)C(=O)/C1=C\c1ccco1 (stereo not drawn) | 4.05% (inactive) |
| O=C(CN1C(=O)NC2(CCCC2)C1=O)OCCOc1ccc(F)cc1 | 0.5% (inactive) |
| CC(=O)OCCOCn1cnn2c(=O)c(Br)c(C)nc12 | 9.74% (inactive) |
| COc1ccc(OC)c(NC(=O)Cc2cccs2)c1 | 2.15% (inactive) |
| NS(=O)(=O)c1ccc(CNC(=O)c2ccc(Cl)cc2[N+](=O)[O-])cc1 | -8.53% (inactive) |
| Cc1ccc(NC(=O)C2(N3CCC3=O)CCCCC2)cc1 | 3.63% (inactive) |
| C[C@@H]1NC(=O)[C@@]2(C)[C@@H](c3ccccc3)[C@H]3COc4ccccc4[C@@H]3N2C1=O | -7.74% (inactive) |
